PubChem BioAssay (NCATS)
Several values for one entry are separate records, joined by “and”; a condition that tells them apart may be missing. Equal entries are not always repeated. Results filed as inconclusive are left out. Where a call stands in place of a potency, no number is given. Some compounds were tested as several samples or in several runs, with calls that do not always agree. Activity calls are given as the source filed them. Calls come from the whole dose curve; as a rule, active = well fitted curve in the direction sought with a large enough effect; inconclusive = small, poorly fitted or top-dose-only effect, or another doubt; inactive = no such curve, though single readings can be large; an effect the other way counts as inactive or inconclusive.

Columns and labels:
[1] = system: MCC-26; experiment: qHTS assay to identify novel small-molecules to repurpose for Merkel cell carcinoma treatment (AID 1296009); details: MCC and control cell lines, CellTiter-Glo viability, 72 h; series mostly up to 46 µM; note: nearly all actives have a fitted effect of over 60% in size
How it was run: (§1)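 Cell viability, measured as CellTiter-Glo luminescence, was normalized between DMSO and no-cell wells. The cells had been exposed to 8- or 11-point compound dilutions for 72 hr at 37 degree celsius.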

[2] = system: MKL-1; experiment: as above; details: MCC and control cell lines, CellTiter-Glo viability, 72 h; series mostly up to 46 µM
How it was run: as §1

[3] = system: MKL-2; experiment: as above; details: MCC and control cell lines, CellTiter-Glo viability, 72 h; series mostly up to 46 µM
How it was run: as §1

[4] = system: UISO; experiment: as above; details: MCC and control cell lines, CellTiter-Glo viability, 72 h; series mostly up to 46 µM
How it was run: as §1

[5] = system: MCC-13; experiment: as above; details: MCC and control cell lines, CellTiter-Glo viability, 72 h; series mostly up to 46 µM
How it was run: as §1

[6] = system: CAOV3; experiment: Primary qHTS to identify gynecologic anti-cancer compounds using libraries of approved drugs and bioactive compounds (AID 1345084); details: Gynecologic cancer cell panel viability, ATPlite luminescence, 48 h; series mostly up to 57.5 µM; note: nearly all actives have a fitted effect of over 55% in size
How it was run: (§2)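 ATP-based viability (ATPlite), 1,000 cells/well, 16 h pre-incubation, 48 h compound at 37 C, 5% CO2, 15 min RT before read.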

[7] = system: C33A; experiment: as above; details: Gynecologic cancer cell panel viability, ATPlite luminescence, 48 h; series mostly up to 57.5 µM
How it was run: as §2

[8] = system: CASKI; experiment: as above; details: Gynecologic cancer cell panel viability, ATPlite luminescence, 48 h; series mostly up to 57.5 µM
How it was run: as §2

[9] = system: WaGa; experiment: qHTS assay to identify novel small-molecules to repurpose for Merkel cell carcinoma treatment (AID 1296009); details: MCC and control cell lines, CellTiter-Glo viability, 72 h; series mostly up to 46 µM; note: nearly all actives have a fitted effect of over 60% in size
How it was run: as §1
Potency is the fitted concentration of half-maximal effect.

SMILES	Potency [1]	Potency [2]	Potency [3]	Potency [4]	Potency [5]	Potency [6]	Potency [7]	Potency [8]	Potency [9]
COc1cc2nc(N3CCCN(C)CC3)nc(NC3CCN(Cc4ccccc4)CC3)c2cc1OC	23.5 µM (active)	2.96 µM (active)	1.32 µM (active)	14.8 µM (active)	–	–	–	–	–
COC(=O)Nc1nc2ccc(C(=O)c3ccccc3)cc2[nH]1	–	–	–	4.18 µM (active)	3.72 µM (active)	inactive	–	–	–
Cc1nnc(NS(=O)(=O)c2ccc(N)cc2)s1	–	–	–	–	–	inactive	inactive	inactive	–
O=S(=O)(c1cccc2cnccc12)N1CCCNCC1	–	inactive	inactive	inactive	inactive	inactive	inactive	inactive	inactive
COc1cc2ncnc(Nc3cccc(Cl)c3)c2cc1OC	–	inactive	inactive	–	inactive	–	inactive	inactive	–
CCCc1cc(C(N)=S)ccn1	–	inactive	inactive	inactive	inactive	inactive	inactive	inactive	inactive
Cc1cccc(Nc2ccncc2S(=O)(=O)NC(=O)NC(C)C)c1	–	inactive	inactive	inactive	inactive	inactive	inactive	inactive	inactive
NC(N)=NC(N)=NCCc1ccccc1	–	–	–	–	–	inactive	–	–	–
CCC(=O)O[C@]1(C(=O)SCF)[C@H](C)C[C@H]2[C@@H]3C[C@H](F)C4=CC(=O)C=C[C@]4(C)[C@@]3(F)[C@@H](O)C[C@@]21C	–	inactive	inactive	inactive	inactive	–	inactive	inactive	inactive
O[C@@H](CNC[C@H](O)[C@H]1CCc2cc(F)ccc2O1)[C@@H]1CCc2cc(F)ccc2O1	–	–	26.4 µM (active)	23.7 µM (active)	inactive	–	–	–	inactive
N=C(N)c1ccc(OCCCCCOc2ccc(C(=N)N)cc2)cc1	–	–	–	–	–	inactive	–	inactive	–
COc1cnc(NS(=O)(=O)c2ccc(N)cc2)nc1	–	inactive	inactive	inactive	inactive	inactive	inactive	inactive	inactive and 13.2 µM (active)
Nc1[nH]c(=O)ncc1F	–	–	–	–	–	inactive	inactive	inactive	–
COC(=O)Nc1nc2ccc(S(=O)c3ccccc3)cc2[nH]1 (centres undefined)	inactive	–	–	–	–	inactive	–	–	–
COc1ccc2cc3[n+](cc2c1OC)CCc1cc2c(cc1-3)OCO2	–	1.88 µM (active) and 2.96 µM (active)	841 nM (active) and 1.48 µM (active)	9.44 µM (active) and 14.8 µM (active)	inactive	–	8.91 µM (active)	2.24 µM (active)	2.09 µM (active)
CNCC[C@H](Oc1cccc2ccccc12)c1cccs1	–	–	16.8 µM (active) and 18.7 µM (active)	16.6 µM (active)	inactive	–	–	–	inactive
CCc1c2c(nc3ccc(OC(=O)N4CCC(N5CCCCC5)CC4)cc13)-c1cc3c(c(=O)n1C2)COC(=O)[C@]3(O)CC	–	1.88 µM (active) and 1.87 µM (active)	944 nM (active) and 296 nM (active)	0.833 µM (active)	–	–	–	–	422 nM (active) and 662 nM (active)
CO[C@@]12[C@H](COC(N)=O)C3=C(C(=O)C(C)=C(N)C3=O)N1C[C@@H]1N[C@@H]12	–	–	–	–	–	3.55 µM (active)	inactive	8.91 µM (active)	–
CC[C@H](C)C(=O)O[C@H]1C[C@@H](C)C=C2C=C[C@H](C)[C@H](CC[C@@H]3C[C@@H](O)CC(=O)O3)[C@H]21	–	23.7 µM (active) and inactive	–	9.44 µM (active) and 20.9 µM (active)	21.1 µM (active)	inactive	inactive	inactive	inactive
CN1CCN(c2c(F)cc3c(=O)c(C(=O)O)cn(CCF)c3c2F)CC1	–	–	–	–	–	inactive	inactive	inactive	–
COC(=O)Nc1nc2ccc(Sc3ccccc3)cc2[nH]1	–	–	3.32 µM (active)	–	–	–	–	–	–
C[C@@H]1C[C@H]2[C@@H]3CCC4=CC(=O)C=C[C@]4(C)[C@@]3(Cl)[C@@H](O)C[C@]2(C)[C@@]1(OC(=O)c1ccco1)C(=O)CCl	–	16.6 µM (active)	29.9 µM (active) and 18.7 µM (active)	20.9 µM (active)	inactive	inactive	inactive	inactive	16.6 µM (active)
CN(C)c1ccc(C(=C2C=CC(=[N+](C)C)C=C2)c2ccc(N(C)C)cc2)cc1	–	0.118 µM (active)	94.4 nM (active) and 11.8 nM (active)	841 nM (active) and 187 nM (active)	750 nM (active) and 743 nM (active)	1.41 µM (active)	10 µM (active)	1.12 µM (active)	596 nM (active) and 296 nM (active)
COc1cc([C@@H]2c3cc4c(cc3[C@H](O)[C@H]3COC(=O)[C@H]23)OCO4)cc(OC)c1OC	–	inactive	0.0132 µM (active)	–	94.4 nM (active) and 2.6 nM (active)	inactive	–	–	47.3 nM (active) and inactive
CCCc1nc(C)c2c(=O)[nH]c(-c3cc(S(=O)(=O)N4CCN(CC)CC4)ccc3OCC)nn12	–	–	–	–	–	inactive	inactive	inactive	–
